Source: PubChem BioAssay (The Scripps Research Institute Molecular Screening Center)
The list is not random: actives were taken first. Their share in the collection is about 3.5%.
FBW7 act – human FBW7 E3 ligase activation, primary screen; AlphaScreen FBW7–phospho-cyclin E peptide binding, activator screen; 650,000 tested, 0.13% active; normalized activity (activation), % at 26.1 µM; in the data active = normalized activity above about 1.9%;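 also: purified mutant Fbw7 with reduced substrate affinity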
Target sequence (Q969H0 whole entry, looked up): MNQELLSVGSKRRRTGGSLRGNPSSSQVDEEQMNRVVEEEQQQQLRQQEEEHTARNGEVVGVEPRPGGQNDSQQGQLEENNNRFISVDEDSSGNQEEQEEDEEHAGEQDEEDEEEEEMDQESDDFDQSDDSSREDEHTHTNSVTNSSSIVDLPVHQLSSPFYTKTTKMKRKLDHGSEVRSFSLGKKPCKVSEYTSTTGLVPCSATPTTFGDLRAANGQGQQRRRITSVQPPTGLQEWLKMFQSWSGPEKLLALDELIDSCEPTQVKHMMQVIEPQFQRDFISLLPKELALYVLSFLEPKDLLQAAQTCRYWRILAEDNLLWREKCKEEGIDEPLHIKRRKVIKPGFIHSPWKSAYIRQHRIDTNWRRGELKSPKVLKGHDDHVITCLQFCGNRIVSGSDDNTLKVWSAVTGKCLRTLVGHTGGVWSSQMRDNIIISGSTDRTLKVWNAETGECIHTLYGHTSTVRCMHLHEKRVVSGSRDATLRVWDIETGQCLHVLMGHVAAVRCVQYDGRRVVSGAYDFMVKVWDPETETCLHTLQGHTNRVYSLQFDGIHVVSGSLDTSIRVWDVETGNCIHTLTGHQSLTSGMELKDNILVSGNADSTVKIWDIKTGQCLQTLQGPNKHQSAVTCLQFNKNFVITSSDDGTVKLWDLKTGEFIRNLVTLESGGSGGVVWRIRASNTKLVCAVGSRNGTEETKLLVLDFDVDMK
MITF primary – inhibitors of human MITF; AlphaScreen MITF homodimerization, bead proximity signal; inhibition, % at 2.6 µM; 650,000 tested, 0.91% active; AID 1259374; in the data active = inhibition above about 50%
TEAD-YAP block – TEAD-YAP interaction inhibition; AID 1259422; 640,000 tested, 1.4% active; HEK-TIYL cells, TEAD-Gal4/YAP UAS-luciferase luminescence; inhibition, % at 9.12 µM; in the data active = inhibition above about 32%
GPR151 ag – activators of human GPR151; Q8TDV0; PathHunter beta-arrestin GPR151 cells, luminescence; activation, % at 11.2 µM; 650,000 tested, 1% active; in the data active = activation above about 4.9%
Each line names hits and unclear results; the compound was inactive in the other large screens.

Nc1c2ccccc2nc2ccccc12 (tested in a mixture with another compound)	TEAD-YAP block 71
FC(F)(F)c1cccc(CNc2nc(Nc3cccnc3)nc3c2ncn3-c2ccccc2)c1	TEAD-YAP block 46
Cc1ccc(CN(CC(=O)O)Cc2cn(-c3ccccc3)nc2-c2cccs2)cc1	TEAD-YAP block 60
O=C(Cn1c(=O)oc2ccccc21)Nc1ccnc2ccccc12	TEAD-YAP block 32
COc1ccccc1NC(=O)Cn1c(-c2nonc2N)nc2ccccc21	TEAD-YAP block 65
COc1ccc(-n2nc3nc[nH]c(=O)c3n2)cc1	TEAD-YAP block 46
Nc1ncn([C@@H]2O[C@H](CO)[C@@H](O)[C@H]2O)c(=O)n1	TEAD-YAP block 83.3
Nc1ccc2oc(-c3ccc4nc[nH]c4c3)nc2c1	TEAD-YAP block 61.0
CCOC12CCC(C)(CC1)/C(=N/NS(=O)(=O)c1ccc(C)cc1)C2	none
COCc1c(C#N)c(Cl)nc(C)c1[N+](=O)[O-]	none
Cn1cnnc1-c1ccc(Nc2nccc(-c3ccccc3)n2)cc1	none
O=C(CN1CCN(S(=O)(=O)c2ccc(Cl)cc2)CC1)c1ccc(O)c(O)c1	MITF primary 82
Cc1nc(N2CCCC(NC3CCOCC3)CC2)nc2ccc(F)cc12 (stereo not drawn)	none
O=C1CCCN1CCCNc1nc(Nc2ccccc2)nc2c1ncn2-c1ccccc1	TEAD-YAP block 38.5
O=c1[nH]c(=O)c2cc(Cl)cc(Cl)c2[nH]1	none
Cc1cc(C(=O)CO/N=C/c2ccco2)c(C)n1Cc1ccco1	TEAD-YAP block 53
c1coc(-c2nnc(N3CCCCC3)nc2-c2ccco2)c1	none
Cc1nc(-c2ccccn2)cc(N2CCN(C)CC2)n1	none
Fc1ccc(-c2cn3c4c(sc3n2)CCCC4)cc1	TEAD-YAP block 51.5
O=C(Nc1ccc(-c2ccccc2)cc1)c1ccccn1	TEAD-YAP block 64
O=[N+]([O-])c1cccc(CN2CCN(C3CCN(Cc4ccccc4)CC3)CC2)c1	none
O=C(NCCCn1ccnc1)c1ncoc1-c1ccccc1F	none
Fc1ccccc1Nc1nnc(SCC2CCCCO2)s1 (stereo not drawn)	TEAD-YAP block 73
COc1ccc(-n2c(C)cc(/C=c3\sc4nc5ccccc5n4c3=O)c2C)cc1	none
O=C1C(=O)N(Cc2ccc(Br)cc2)c2ccc([N+](=O)[O-])cc21	TEAD-YAP block 32.6
O=C(NCCN1CCCCC1)/C(=C/c1ccco1)NC(=O)c1ccccc1	none
COc1cccc(CCc2nc3c(OC)cc(-c4cn[nH]c4)cc3c(=O)[nH]2)c1	TEAD-YAP block 36.4
N#Cc1ccc(C(=O)OCC(=O)C23CC4CC(CC(C4)C2)C3)cc1	none
Cc1ccc(CN2CCN(Cc3ccc4nonc4c3)CC2CCO)cc1 (stereo not drawn)	none
COc1cc(C(=O)/C=C/Nc2ccccc2C(N)=O)cc(OC)c1OC	TEAD-YAP block 38
O=C(N/N=C\c1cccc([N+](=O)[O-])c1)c1ccc2ccccc2n1	none
O=C(Nc1c2c(nn1-c1ccc(F)cc1)CSC2)c1cc([N+](=O)[O-])ccc1Cl	TEAD-YAP block 86
Cc1ccc(NC(=O)CN2CCC(C(=O)NCc3ccccn3)CC2)cc1	none
CC1=NN(C(=S)c2ccccc2)C(C)(O)C12CC2 (stereo not drawn)	TEAD-YAP block 33
Cc1ccc2c(c1)-c1c(ssc1=S)C(C)(C)N2C(=O)c1ccncc1	TEAD-YAP block 55.1
O=C(NCc1cccc(Cl)c1)c1nc2c(nnn2CC2CCCO2)c(=O)[nH]1 (stereo not drawn)	none
O=C(c1ccc(F)cc1)N1CCN(Cc2ccc(Cl)cc2)CC1	none
NS(=O)(=O)c1cccc(NC(=S)NC2CCCCC2)c1	none
CCOc1ccc(NC(=O)CCc2nc3cccnc3n2Cc2cccs2)cc1	none
Clc1ccc2nc(C3CCN(Cc4nnnn4Cc4cccs4)CC3)[nH]c2c1	TEAD-YAP block 35.5
COc1cc2nc(Oc3ccccc3)nc(Nc3ccccc3)c2cc1OC	TEAD-YAP block 38
O=C(N/N=C/c1ccccn1)c1ccccn1	none
COC(=O)c1ccccc1NC(=O)CSc1nnc(NC2CCCCC2)s1	TEAD-YAP block 39.7
CC1=C(C(=O)NCCc2ccc(S(N)(=O)=O)cc2)C2(CCCCC2)OC1=O	none
CCc1ccc(C2=CC(c3ccccc3F)n3c(nc4ccccc43)N2)cc1 (stereo not drawn)	TEAD-YAP block 68
c1cc(-n2cnc3c(Nc4ccc5c(c4)OCO5)nc(N4CCN(Cc5ccc6c(c5)OCO6)CC4)nc32)cs1	none
c1ccc(N2CCN(c3nc(Nc4ccc(N5CCOCC5)cc4)c4ncn(C5CCCCC5)c4n3)CC2)nc1	MITF primary 52
Cc1c(C(=O)C(=O)N2CCC(C)CC2)c2ccccc2n1C	none
CC(Nc1ncnc2sccc12)c1ccccc1 (stereo not drawn)	TEAD-YAP block 53
COc1cc(Nc2nc(NCCCN3CCCC3=O)c3ncn(-c4ccsc4)c3n2)cc(OC)c1OC	TEAD-YAP block 54
COc1cccc(C(=O)N2CC(=O)Nc3ccccc32)c1	TEAD-YAP block 42
O=C(COC(=O)CNC(=O)c1ccccc1)Nc1cc(C(F)(F)F)cc(C(F)(F)F)c1	none
COc1cccc(C2C(C(C)=O)=C(O)C(=O)N2c2nc3ccccc3s2)c1 (stereo not drawn)	none
CCn1c2ccccc2c2cnc(N=CN(C)C)c(C#N)c21	TEAD-YAP block 41.7
CCOc1ccc(-c2nc(CSCC(=O)O)c(C)o2)cc1	TEAD-YAP block 98
CCCCOC(=O)c1ccc(OC(=O)c2ccncc2)cc1	none
Cc1nnc2sc(-c3ccc(NC(=O)C(C)(C)C)cc3)nn12	TEAD-YAP block 40
CSCC(=O)NCC1Cc2cc(F)cc(-c3ccc(C(C)=O)s3)c2O1 (stereo not drawn)	none
CCN1C(=O)/C(=C/c2cc3c(cc2[N+](=O)[O-])OCO3)C(=O)NC1=S	MITF primary 74
CCCCn1c(O)c(C2=c3ccccc3=NC2=O)c2ccccc21	none
CCCOc1ccc(C(CC(=O)O)NC(=O)c2cc(OC)c(OC)c(OC)c2)cc1 (stereo not drawn)	none
CCN(c1ccccc1)S(=O)(=O)c1ccc2[nH]c(=O)ccc2c1	none
Cc1ccc2nc(C)c(C(=O)N3CC(C)CC(C)C3)n2c1 (stereo not drawn)	FBW7 act 2.1
CCn1ncc(C(=O)N2C[C@H](C(=O)O)[C@@H](c3ccc(F)cc3)C2)c1C	none
CCOc1ccccc1OCCCN1CCOCC1	none
COCCNC(=O)C(=O)NCc1ccco1	none
Cc1ccc2cc3c(nc2c1C)OC(C)C(=O)N(Cc1ccco1)C3 (stereo not drawn)	TEAD-YAP block 56
C=CCc1ccccc1OCC(=O)N/N=C/c1ccccc1	TEAD-YAP block 51
CCN1C(=O)/C(=C\c2nc3ccccc3c(=O)n2-c2cccc(OC)c2)c2ccccc21	none
CCOc1ccc(CN(CCc2ccc3c(c2)OCO3)Cc2cc(OC)c(OC)cc2OC)cc1	none
COc1ccccc1NC(=O)Cc1nn(C)c(=O)c2ccccc12	TEAD-YAP block 35.6
